Hit rate of the full screen: of about 2,100 compounds, about 650 (31%) were called active. Not shown: some 16% with an inconclusive outcome. Calls follow the shape of the dose curve; as a rule, active = well fitted inhibition curve with a large enough effect; inconclusive = small, poorly fitted or top-dose-only effect; inactive = flat fitted curve, though single readings scatter. This is one part of the list. A call without a number means that no potency is given here.

From PubChem BioAssay AID651812 (National Center for Advancing Translational Sciences (NCATS), 2012) come the findings set out here.
Potency is read from the fitted curve at half-maximal effect.

A short description of this experiment: qHTS for inhibitors of Vif-A3G interactions: Cherry picks. Also: nearly all actives have a fitted effect of over 80% in size. The conditions noted are these: HeLa A3G-eYFP + Vif (tagged APOBEC3G with the HIV-1 protein that degrades it), 24 h; Potency: eYFP fluorescence increase; series mostly up to 36.9 µM. Put shortly:
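HeLa cells stably expressing A3G-eYFP and Vif, cultured overnight then exposed to compounds at several concentrations for 24 hours at 37 C, 5% CO2; cellular yellow fluorescence (488 nm ex, 500-530 nm em) imaged on Acumen, MG132 positive control.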
(qHTS replaces the single test concentration by a dilution series.)
Take `CN(NC(=O)c1ccccc1)c1nc2ccccc2nc1C(F)(F)F`: the Potency entry is “inactive”.

For `Cc1cc(C)cc(Oc2nc(C(F)(F)F)nc3ccccc23)c1`, the Potency result is “inactive”.

Take `COc1ccc(Cn2c(=O)cc(N)n(-c3ccccc3C)c2=O)cc1`: the Potency entry is “inactive”.

With `Cc1c(C(=O)Nc2cnccn2)oc2ccccc12`, the Potency result is “inactive”.

As for `COc1cc(-c2cc(NC=O)c3ncc(-c4ccc(C(C)=O)cc4)n3c2)cc(OC)c1OC`, the Potency result was “inactive”.

As to `Cc1cccc(-n2c(N)c(-c3nc4ccccc4n3C)c3nc4ccccc4nc32)c1`, the Potency entry is “inactive”.

For the compound `Cc1nc2c3cc(F)ccc3n(Cc3ccccc3F)c2s1`, the Potency entry is “inactive”.

As to `Cc1ccc(-c2nc(C=Nc3ccc(O)cc3)c(O)o2)cc1`, the Potency result was “inactive”.

In the case of `Cc1ccc2[nH]c3c(c2c1)CCCC3NC(=O)CCl` (configuration not stated), the Potency result is “inactive”.

In the case of `COC(=O)c1sc(NC(=O)c2ccc([N+](=O)[O-])o2)c(C#N)c1C`, the Potency result was “inactive”.

In the case of `Cc1cccc(CS(=O)(=O)c2ncc(Cl)c(C(=O)Nc3c(C)cccc3C)n2)c1`, the Potency entry is “inactive”.

As to `COc1ccc(-c2cc(NC=O)c3ncc(-c4ccc(OC)c(OC)c4)n3c2)cc1OC`, the Potency result is “inactive”.

Turning to `Cc1ccc(C(=O)c2cc([N+](=O)[O-])ccc2N2CCN(C)CC2)cc1`, the Potency result is “inactive”.

With `CCCN1CCc2c(sc(NC(=O)c3ccc(S(=O)(=O)N(C)c4ccccc4)cc3)c2C(=O)NC)C1`, the Potency was 18.4 µM (active).

For `O=C1/C(=C/c2c[nH]c3ccccc23)CCC/C1=C\c1c[nH]c2ccccc12`, the Potency is 18.4 µM (active).

Consider `CCOC(=O)N1C/C(=C\c2ccccc2)C(=O)/C(=C/c2ccccc2)C1`, for which the Potency entry is “inactive”.

In the case of `N#CC1=C(N)Oc2ccc3ccc(O)cc3c2C1c1ccsc1` (configuration not stated), the Potency entry is “inactive”.

Turning to `Cc1ccc(C(=O)NC2c3ccccc3-c3ccccc32)cc1`, the Potency result was “inactive”.

For `Cc1c(C(=O)C(=O)N2CCCc3ccccc32)c2ccccc2n1C`, the Potency entry is “inactive”.

Regarding `CC(=O)Nc1ccc(S(=O)(=O)Nc2nc3ccccc3nc2Nc2ccc3ccccc3c2)cc1`, the Potency entry was “inactive”.

On to `CCOc1cc(/C=C(\C#N)c2nc(-c3cccs3)c(NC(C)=O)s2)ccc1O`, for which the Potency is 23.1 µM (active).

For `CCOc1ccc(Cn2c3ccc(OC)cc3c3nc4ccccc4nc32)cc1`, the Potency is 16.4 µM (active).

Consider `O=C(NC1CCCC(C(F)(F)F)C1)c1ccc([N+](=O)[O-])o1` (configuration not stated), for which the Potency result is “inactive”.

`Nc1nonc1-c1nc2ccccc2n1CC(=O)Nc1cccc(C(F)(F)F)c1`: the Potency was 25.9 µM (active).

For `C=C(C(=O)c1ccccc1)C(NC(C)(C)C)c1ccccc1` (configuration not stated), the Potency entry was “inactive”.

Turning to `Cc1oc(C)c2c(=O)ccc3c(c12)OC(N)=C(C#N)C3c1ccc(F)cc1` (configuration not stated), the Potency entry is “inactive”.

In the case of `O=C(Cc1cc2ccccc2o1)NCc1ccc(F)cc1`, the Potency entry was “inactive”.

Regarding `Cc1ccc(-n2c(O)c(/C=C3/C(c4ccccc4)=Nc4ccccc43)c(=O)[nH]c2=O)cc1`, the Potency entry is “inactive”.

For `Clc1ccccc1C1CC(c2ccccc2)=Nc2ccccc2N1` (configuration not stated), the Potency result was “inactive”.

Turning to `Cc1cc(N)cc(C)c1-c1c(Br)cc(N)cc1Br`, the Potency result is “inactive”.

For the compound `O=C1NC(=Nc2ccc(O)cc2)S/C1=C/c1ccco1`, the Potency result was “inactive”.

`COc1ccc(NC(=O)C2(C)Cc3c(-c4cccc(C(N)=O)c4)ccnc3O2)cn1` (configuration not stated): the Potency entry was “inactive”.

In the case of `COc1ccccc1C(=O)NC(=S)Nc1ccc(NC(=O)c2ccco2)cc1`, the Potency result was “inactive”.

In the case of `CCOc1ccc(Br)cc1/C(C)=N\NC1=NCCN1`, the Potency result was “inactive”.

Consider `COc1cccc(-c2ccc3c(N)c(C(=O)c4ccc(Br)cc4)sc3n2)c1`, for which the Potency was 16.4 µM (active).

On to `CCc1ccc(C2=NN(S(C)(=O)=O)C(c3cccs3)C2)cc1` (configuration not stated), for which the Potency is 25 µM (active).

As to `CN(C)c1ccc(/C=C/c2ccnc3ccccc23)cc1N`, the Potency entry is “inactive”.

As to `COC(=O)[C@@H]1Cc2c([nH]c3ccccc23)C(C)(C)N1C(=O)CCl`, the Potency entry is “inactive”.

For the compound `Cc1cccc2cc(C#N)c(SCC(=O)N3CC(=O)Nc4ccccc43)nc12`, the Potency is 17.7 µM (active).

On to `O=C(NCc1ccco1)c1cccc2c1C(=O)c1ccc(N3CCC(Cc4ccccc4)CC3)cc1S2(=O)=O`, for which the Potency was 18.4 µM (active).

Consider `N#C/C(=C\c1ccc(Cl)cc1)c1nc2ncccc2[nH]1`, for which the Potency result was “inactive”.

For the compound `CC[n+]1cc(C)ccc1/C=C/c1ccc(N(C)C)cc1`, the Potency was 14 µM (active).

With `CCn1c(SCC(=O)N/N=C/c2ccc(C)s2)nc2ccccc21`, the Potency result was “inactive”.

For the compound `O=C(C(=O)N1CCN(c2ccccc2Cl)CC1)c1c[nH]c2ccccc12`, the Potency result is “inactive”.

As for `COc1ccccc1Nc1c2c(nc3ccc(NC(=O)c4ccc(N(C)C)cc4)cc13)CCCC2`, the Potency result is “inactive”.

For the compound `O=C(CSc1nc2ccccc2s1)c1cc2ccccc2o1`, the Potency result was “inactive”.

Consider `Cc1ccc(-c2cc(NC=O)c3ncc(-c4cnn(C)c4)n3c2)cc1`, for which the Potency result is “inactive”.

Take `O=C(Nc1ccccc1-c1nc2ccccc2[nH]1)c1ccc(N2C(=O)CCC2=O)cc1`: the Potency was 23.1 µM (active).

Take `CC(OC(=O)/C(C#N)=C/c1ccc(N(C)C)cc1)C(=O)N(C)Cc1ccccc1` (configuration not stated): the Potency is 18.4 µM (active).

With `ClCc1nc2ccccc2n1Cc1ccccc1`, the Potency was 16.4 µM (active).

For `CCc1ccc(C(=O)/C=C/c2ccc([N+](=O)[O-])o2)cc1`, the Potency is 14 µM (active).

For the compound `COC(=O)COc1cccc2c(=O)n(CC(=O)NCc3ccccc3)ccc12`, the Potency entry was “inactive”.

Turning to `COC(=O)c1ccc(Nc2c([N+](=O)[O-])ccc3nonc23)cc1`, the Potency was 20.6 µM (active).

For `O=C1N/C(=N\N=C\c2ccco2)SC1Cc1ccccc1[N+](=O)[O-]` (configuration not stated), the Potency result was “inactive”.

On to `CN(C)C=Nc1c(Br)cc(Br)c2nonc12`, for which the Potency was 9.2 µM (active).

Regarding `CC1(C(=O)NCc2ccco2)Cc2c(-c3ccc(C(N)=O)cc3)ccnc2O1` (configuration not stated), the Potency entry is “inactive”.

`CCN(CC)c1ccc(NC(=O)c2ccc(=O)[nH]c2)cc1S(=O)(=O)Nc1ccc(OC)cc1`: the Potency result is “inactive”.

Turning to `O=C1CC(c2cc(Br)ccc2F)c2cc3c(cc2N1)CCC3` (configuration not stated), the Potency entry was “inactive”.

Turning to `Cc1ccc2c(c1)sc(-c1ccc(N(C)C)cc1)[n+]2C`, the Potency is 20.6 µM (active).

As for `Cc1ccc(N2C(=O)CS/C2=C(\C(Cl)=C(Cl)Cl)[N+](=O)[O-])cc1`, the Potency entry is “inactive”.

For the compound `COc1cccc(C(=O)Nc2sc3c(c2C#N)CCN(C(C)=O)C3)c1`, the Potency entry was “inactive”.

Take `Cc1cccc(Nc2nnc(SC/C(O)=C(\C#N)c3nc4ccccc4[nH]3)s2)c1`: the Potency entry is “inactive”.

As for `Cc1ccc(C(=O)Nc2sc(Cc3ccc4c(c3)OCO4)c(C)c2C(N)=O)cc1`, the Potency entry was “inactive”.

For `Cc1c(NC(=O)c2csc3c2CCCC3)c(=O)n(-c2ccccc2)n1C`, the Potency entry is “inactive”.

As to `O=C(N/N=C/c1ccc2c(c1)OCO2)c1cccc2ccccc12`, the Potency entry was “inactive”.

In the case of `N#Cc1ccc(-c2cccs2)nc1SCc1c(F)cccc1Cl`, the Potency result is “inactive”.

With `COc1ccccc1NS(=O)(=O)c1cc([N+](=O)[O-])ccc1N/N=C/c1c(C)[nH]c2ccccc12`, the Potency is 2.8 µM (active).

`COc1ccc(-n2c(O)c(/C=N/NS(=O)(=O)c3cc(C)ccc3C)c3ccccc3c2=O)cc1OC`: the Potency is 16.4 µM (active).

Consider `Nc1nn(-c2ccccc2)c(N)c1N=Nc1ccccc1`, for which the Potency entry is “inactive”.

`O=C1c2cccc3c(N4CCCCC4)ccc(c23)C(=O)N1c1ccccc1O`: the Potency is 1.3 µM (active).

Turning to `COc1ccccc1N1CCN(C(=O)c2ccc3ncsc3c2)CC1`, the Potency entry was “inactive”.

Consider `CCN(CC)c1ccc(/C=C2\SC(N)=NC2=O)cc1`, for which the Potency result is “inactive”.

Consider `CCCN1CCC(=NNc2ccc(S(=O)(=O)N3CCOCC3)cc2[N+](=O)[O-])CC1`, for which the Potency result was “inactive”.

Turning to `Cc1nn(-c2ccc(F)cc2)c(Cl)c1/C=C1\C(=O)Nc2ccccc21`, the Potency result was “inactive”.

Take `COc1ccccc1OCC(=O)N/N=C/C=C/c1ccc([N+](=O)[O-])o1`: the Potency was 16.4 µM (active).

For `CC(=O)c1cccc(-c2ccnc3c2CC(C(=O)Nc2ccc4c(c2)OCO4)O3)c1` (configuration not stated), the Potency entry is “inactive”.

Take `COc1ccc2c(c1)/C(=C\c1cccc(/C=C3/C(=O)Nc4ccc(OC)cc43)n1)C(=O)N2`: the Potency result was “inactive”.

Regarding `O=C(Nc1ccc([N+](=O)[O-])cc1)C(Cc1ccccc1)N1C(=O)c2cccc3cccc(c23)C1=O` (configuration not stated), the Potency was 14 µM (active).

For `Cn1cc(/C=C2\SC(=S)N(NC(=O)c3cccc(Cl)c3)C2=O)c2ccccc21`, the Potency was 3.66 µM (active).

In the case of `COc1ccc(C(C)(O)c2nc(-c3ccccc3OC)cs2)cc1` (configuration not stated), the Potency entry was “inactive”.

With `CCOc1ccc(-c2cc(C(=O)N/N=C(\C)c3cccnc3)c3ccccc3n2)cc1`, the Potency result was “inactive”.

As to `N#C/C(=C/c1ccc(N2CCCCCC2)o1)c1cccc(F)c1`, the Potency is 3.66 µM (active).

Take `Cc1cc(N2CCN(c3ccc([N+](=O)[O-])c4cccnc34)CC2)c2ccccc2n1`: the Potency is 20.6 µM (active).

For `Cc1nc(SCC(=O)c2ccccc2)c(C#N)c(-c2ccco2)c1C(=O)NCc1ccco1`, the Potency entry was “inactive”.

`COc1ccc(/C=N/NC(=O)c2cc(OC)c(OC)c(OC)c2)cc1CN1CCc2cc(OC)c(OC)cc2C1C` (configuration not stated): the Potency result was “inactive”.

For the compound `CCCN1C(=O)S/C(=C\c2ccc(N3CCOCC3)o2)C1=O`, the Potency was 4.44 µM (active).

Regarding `C(=Cc1c[nH]c2ccccc12)c1nccc2ccccc12`, the Potency was 18.4 µM (active).

Take `CCCCN1C(=O)c2cccc3cc(O)cc(c23)C1=O`: the Potency is 16.4 µM (active).

As to `C=CCN1C(=O)c2ccc(C(=O)N(CC(C)C)c3c(N)n(CCCC)c(=O)[nH]c3=O)cc2C1=O`, the Potency entry was “inactive”.

Regarding `COc1ccc2nc(SCC(C)=O)c(C#N)cc2c1`, the Potency is 3.26 µM (active).

With `COc1ccc(NC(=O)C2(C)Cc3c(-c4ccc5c(c4)OCO5)ccnc3O2)cn1` (configuration not stated), the Potency entry is “inactive”.

Turning to `CCN(CC)c1nc(C)c(C(=S)Nc2cc([N+](=O)[O-])ccc2Cl)s1`, the Potency entry was “inactive”.

As to `O=C(c1ccccc1F)n1c2c(c3ccccc31)CCCC2`, the Potency result is “inactive”.

Regarding `Cc1cc(NC(=O)COC(=O)c2ccc(S(=O)(=O)N3CCCc4ccccc43)cc2)no1`, the Potency result is “inactive”.

As to `CCSC1=NSC2=NC(=O)/C(=C\c3coc4ccccc4c3=O)C(=N)N12`, the Potency is 23.1 µM (active).

Regarding `CN1/C(=C\C=C(/C#N)C(=O)Nc2ccccc2F)C(C)(C)c2ccccc21`, the Potency was 9.2 µM (active).

For the compound `COc1ccc(C(=O)/C=C2/c3ccccc3CC(C)(C)N2C)cc1`, the Potency result is “inactive”.

`Cc1cccc2[nH]cc(/C=C3/C=Nc4ccccc43)c12`: the Potency was 18.4 µM (active).

Consider `C=CCN1C(=O)/C(=C2/Sc3ccc(OC)cc3N2C)SC1=Nc1cccc(O)c1`, for which the Potency is 18.4 µM (active).

With `COc1ccc2nccc(/C=C/c3ccc(N(C)C)cc3)c2c1`, the Potency was 18.4 µM (active).

For the compound `CCOc1ccc2nc(N3C(=O)/C(=C/c4ccc(Cl)cc4)NC3=S)sc2c1`, the Potency is 11.6 µM (active).

For `O=C(N/N=C/C=C/c1ccco1)c1ccncc1`, the Potency entry was “inactive”.
